Laboratory results taken from ChEMBL document CHEMBL4513216, “Probing the Open Global Health Chemical Diversity Library for Multistage-Active Starting Points for Next-Generation Antimalarials” (ACS Infect Dis, 2020).
Hit rate of the full screen: of about 69,000 compounds, about 8,600 (12%) showed an effect of 50% or more. For the sample, strong results were picked, then their nearest neighbours and some compounds at random.

system: Plasmodium berghei; assay: Screen against P. berghei liver stage (PbLuc), transformed with Luciferase, at 10uM; assay type: functional, HepG2; details: tested at 10 uM

| Compound | INHIBITION [%] |
| --- | --- |
| Cc1ccccc1CN1C[C@@H]2COC[C@]2(CNC(=O)C2CCC2)C1 | 43 |
| Cc1c(CNCC(C)Oc2cccnc2)c2ccccc2n1CC(N)=O (stereo not drawn) | -36.6 |
| Cc1nc(C)n(CC2CCCN(CCCc3ccccc3)C2)n1 (stereo not drawn) | 44.3 |
| Cc1ccc(C(CNC(=O)c2c(C)noc2C(C)C)N(C)C)cc1 (stereo not drawn) | 7.12 |
| Cc1cnn(CCNCc2ccccc2C#N)c1 | 51 |
| CCc1cc(NCCCN(C)C2CCCC2)ncn1 | -13.1 |
| CC(C(=O)NCc1ccnc(N2CCN(C)CC2)c1)S(C)(=O)=O (stereo not drawn) | 23.333 |
| Cc1cc(C(=O)N(C)Cc2cccs2)nc(N2CCOCC2)n1 | 19.3 |
| Cc1cccc(C(C)(C)CNc2cn[nH]c(=O)c2Cl)c1 | -5.92 |
| N#Cc1cccc(NC(=O)N[C@H](CO)c2ccccc2)c1 | 18.5 |
| Cn1ccc(C(=O)NCCOc2ccc(C(C)(C)C)cc2)cc1=O | 20.3 |
| Cc1cc(C)n(CC2CN(Cc3nc(-c4ccco4)no3)CCO2)n1 (stereo not drawn) | 36.4 |
| COCCN1C[C@@H]2CC[C@H]1CN(Cc1nc3ccccc3n1C)C2 | -35 |
| O=C(c1c(O)cnc2ccccc12)N1CCN(CC(F)F)CC1 | -32.1 |
| Cc1ncncc1C(=O)N1CCCC(n2cccn2)C1 (stereo not drawn) | 2.97 |
| Cn1cc(CCC(=O)N2C[C@@H]3CC[C@H]2CN(Cc2cccnc2)C3)cn1 | 40.2 |
| CC(C)NC(=O)N1CCC2(CC1)Cc1ccccc1CN(C)C2=O | -6.25 |
| Cc1cnc(N2CCN3C[C@H](OCc4cccc(C)n4)C[C@H]3C2)nc1 | 42.3 |
| Cc1ccccc1C(=O)Nc1cnn(CCN2CCOCC2)c1 | -21.3 |
| CCNc1ncc(C(=O)NC2CCSC2)cn1 (stereo not drawn) | 37.7 |
| CC(=O)N1CCN(CCNS(=O)(=O)c2cc(F)cc(F)c2)CC1 | 26.4 |
| CN1CCN(C(=O)Cn2nc(C(F)(F)F)c(Br)c2C2CC2)CC1 | 16.5 |
| CCCc1cc(C(=O)N(C)Cc2cccc3cnccc23)n(C)n1 | 6.33 |

| Compound | INHIBITION [%] |
| --- | --- |
| Cc1nnc(C(C)N(C)Cc2c(C)nn(-c3ccccc3C)c2C)o1 (stereo not drawn) | 59.2 |
| CCOc1ccc(C(=O)CCC(=O)NCc2cncn2CC)cc1C | -5.59 |
| CCC(=O)Nc1cc(Br)cn(C)c1=O | 8.92 |
| COc1ccc(CCCC(=O)N2C[C@H](C3CC3)[C@@H](N(C)C)C2)cc1 | 6.28 |
| Cc1noc(C)c1C(=O)NCCN1CCOCC1 | -27.8 |
| CC(C)CC(=O)N(C)CC(=O)Nc1ccc(Br)cn1 | 29.7 |
| O=C([C@H]1C[C@H]2OCC[C@H]2N(CCc2ccccc2)C1)N1CCCCO1 | -0.569 |
| COc1ccc(CC(=O)NC2CCN(CC(F)F)CC2)cc1OC | 14.4 |
| O=C(C1CCN(Cc2nc(-c3ccco3)no2)CC1)N1CCCC1 | 25.1 |
| O=C(c1ccoc1)N1CC[C@@H]2O[C@@H](COCc3ccncc3)CC[C@@H]21 | 52 |
| Nc1ccnc(CNc2cc(F)ccc2OCC2CCCO2)n1 (stereo not drawn) | 54.4 |
| CCN1CCC(NC(=O)c2ccc(F)cc2I)CC1 | 2.7 |
| CCOCC1CN(CCOCc2ccccc2)Cc2c1cnn2C (stereo not drawn) | -14.3 |
| CC1(Cc2ccc(Cl)cc2)Cc2cc(CCC(=O)O)ccc2O1 (stereo not drawn) | -29.4 |
| CCCC(O)CN1CCC(=O)N(Cc2ccccc2)Cc2ccccc21 (stereo not drawn) | -30 |
| Cc1ccc(-c2noc(CN3CCOC(Cn4cccn4)C3)n2)cc1 (stereo not drawn) | 48.6 |
| O=C(Nc1cnccn1)[C@H]1CC[C@@H]2[C@@H](CCN2Cc2ccoc2)O1 | 8.52 |
| CS(=O)(=O)NC1CC(=O)N(c2ccccc2Cl)C1 (stereo not drawn) | 28.7 |
| CCCN1CCC(CC(=O)NCc2cc(C)nn2C)CC1 | 22.3 |
| Cc1cccc(C(=O)N(C)Cc2cc(Br)cs2)n1 | 37.1 |
| CC(=O)N1CCCCCC1C1CCN(Cc2nnc(C(C)(C)C)o2)CC1 (stereo not drawn) | 66.5 |
| Cc1cccc(N2CC[C@@H]3CN(C(=O)c4ccco4)CCO[C@@H]3C2)n1 | 49.5 |
| CC(Cn1cccn1)NC(=O)c1cc(C2CC2)nc2c1cnn2C (stereo not drawn) | -6.18 |

| Compound | INHIBITION [%] |
| --- | --- |
| CC(=O)N[C@@H]1CN(Cc2ccco2)C[C@H]1c1ccc(C)o1 | 32.8 |
| CCn1ncc(Cn2cc(Cl)c(N)n2)c1C | 51.5 |
| CC(Cc1cn(CCc2n[nH]c(=O)[nH]2)nn1)c1ccccc1 (stereo not drawn) | 18.5 |
| CS(=O)(=O)CCCN1CCSCC1c1ccc(Cl)cc1 (stereo not drawn) | 31.9 |
| CCNC(=O)CNC(=O)Nc1cccc(Cl)c1SC(F)F | 64.3 |
| CCNC(=O)NC(=O)C(C)Nc1ccccc1OCCOC (stereo not drawn) | 29.8 |
| CCC1CCCCCN1C(=O)c1ccc(N2CCC(O)CC2)cc1 (stereo not drawn) | -45.2 |
| O=C(C1CCC2(CCN(Cc3cccnc3)CC2)CO1)N1CCCC1 (stereo not drawn) | 62 |
| COCC(=O)N[C@@H]1CN(Cc2ccc3c(c2)OCCO3)C[C@H]1O | 52 |
| CN1CCN(C2CCN(c3cnc4ccccc4n3)CC2)C1=O | 76.5 |
| COCC(NC1CCSCC1)c1ccnn1C (stereo not drawn) | 47.6 |
| CC[C@@H](CO)Nc1nccc(-c2cnc3sc(C)cn3c2=O)n1 | 11.5 |
| Cc1cc(F)ccc1CCNC(=O)NCC(C)N1CCOCC1 (stereo not drawn) | 11.1 |
| CCN1CCN(Cc2nc(Cc3ccccc3)n[nH]2)CC1 | -7.17 |
| O=C(Cc1c[nH]c(=O)[nH]c1=O)N1CCC2(CCC(=O)N(C3CC3)C2)CC1 | 58.2 |
| CSc1nc2ccsc2c(=O)n1CC(=O)NC1CCCC1 | -58.7 |
| COCCN1Cc2nccn2CC(COCc2csc(C)n2)C1 (stereo not drawn) | 29.5 |
| CCOCc1nn(CC2CC2)c2c1CN(Cc1cccs1)CC2 | 64.7 |
| COc1ccc(C2=CCN(C(=O)C3CCCN(C(C)=O)C3)CC2)cc1 (stereo not drawn) | 1.78 |
| COCc1cncc2c1CCN(C(=O)c1cccc(C#N)c1)C2 | 14.9 |
| Cc1cccnc1C(Cc1ccsc1)NC(=O)Cn1cccnc1=O (stereo not drawn) | 59 |
| COc1cc(N(C)CCCn2nc(C)cc2C)ncn1 | 14.3 |
